Source: PubChem BioAssay (Tox21)
Where “and” joins values, the source holds several entries; their conditions need not be identical. Identical values can stand only once. Values without a mark were called inactive. Records with an inconclusive call do not appear. A call without a number means that no potency is given here. Calls of active or inactive are those of the source. Unless noted, the call rests on the fitted dose curve; in most records, active means well fitted curve in the direction sought with a large enough effect in the repeat runs; inconclusive means weak or mixed curves; inactive means no such curve, though single readings can be large; an effect the other way counts as inactive or inconclusive.

Target: Androgen receptor (Homo sapiens) (UniProt P10275)
Experiment: qHTS assay to identify small molecule agonists of the androgen receptor (AR) signaling pathway (AID 743036; active means well fitted activation curve with a large enough effect in the signal ratio in the repeat runs, with a control signal flat, not every such curve was filed as active; the % refers to the signal ratio; further: potency means the concentration at half of the fitted maximal effect)
Details: HEK293 AR-UAS-bla GripTite, beta-lactamase FRET ratio, 16 h; series mostly up to 62.4 µM
In short: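 Fluorescence from a beta-lactamase FRET substrate served as read-out in AR-UAS-bla GripTite HEK293 cells. Cells were treated with DMSO-dissolved compounds for 16 h at 37C, then with LiveBLAzer B/G substrate for 2 h at room temperature.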

Androgen receptor (Homo sapiens), sequence (P10275 whole entry, looked up): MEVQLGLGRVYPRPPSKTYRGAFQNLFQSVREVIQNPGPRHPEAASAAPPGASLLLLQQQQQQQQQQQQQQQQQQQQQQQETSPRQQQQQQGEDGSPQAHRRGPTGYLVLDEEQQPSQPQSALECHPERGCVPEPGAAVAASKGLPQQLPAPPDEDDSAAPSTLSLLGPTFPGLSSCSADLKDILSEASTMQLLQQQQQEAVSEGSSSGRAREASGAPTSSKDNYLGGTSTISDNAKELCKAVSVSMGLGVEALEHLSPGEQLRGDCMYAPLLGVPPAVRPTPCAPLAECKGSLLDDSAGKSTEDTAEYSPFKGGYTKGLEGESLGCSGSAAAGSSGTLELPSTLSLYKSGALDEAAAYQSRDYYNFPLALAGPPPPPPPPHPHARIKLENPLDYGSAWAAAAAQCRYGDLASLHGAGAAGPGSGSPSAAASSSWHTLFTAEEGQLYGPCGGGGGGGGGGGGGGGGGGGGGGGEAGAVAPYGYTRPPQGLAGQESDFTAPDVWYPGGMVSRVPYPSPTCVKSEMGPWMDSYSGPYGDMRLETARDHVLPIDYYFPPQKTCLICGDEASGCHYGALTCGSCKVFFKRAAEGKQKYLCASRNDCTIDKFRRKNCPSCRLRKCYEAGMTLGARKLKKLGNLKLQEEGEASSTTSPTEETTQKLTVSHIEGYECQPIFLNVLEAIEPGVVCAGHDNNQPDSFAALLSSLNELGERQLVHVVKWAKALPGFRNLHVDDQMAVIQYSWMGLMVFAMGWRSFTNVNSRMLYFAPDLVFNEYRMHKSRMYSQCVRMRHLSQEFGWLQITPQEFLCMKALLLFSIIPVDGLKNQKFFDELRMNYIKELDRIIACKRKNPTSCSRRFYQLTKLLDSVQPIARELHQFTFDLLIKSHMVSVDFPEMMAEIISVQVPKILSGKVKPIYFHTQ

Row | Structure (SMILES) | Potency
1 | Nc1nc(N)c2nc(-c3ccccc3)c(N)nc2n1 | 21.3 µM (active) and 49.5 µM (active) and 49 µM (active)
2 | Cc1ccccc1Cl | inactive
3 | Cc1nnc(NS(=O)(=O)c2ccc(N)cc2)s1 | inactive
4 | Cc1ccc(C(C)C)cc1 | inactive
5 | CCCCC(CC)COC(=O)c1ccc(C(=O)OCC(CC)CCCC)cc1 (stereo not given) | inactive
6 | OCC(O)CS (stereo not given) | inactive

Target: Androgen receptor (Homo sapiens) (UniProt P10275)
Experiment: qHTS assay to identify small molecule agonists of the androgen receptor (AR) signaling pathway using the MDA cell line (AID 743040; further: nearly all actives have a fitted effect of over 20% in size)
Details: MDA-kb2 AR-luc cells, MMTV luciferase, 16 h; at 70.3 µM (top of the series); hits give high values
In short: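 Luminescence from ONE-Glo, read after 30 min at room temperature, reflects MMTV-driven luciferase in MDA-kb2 cells (AR- and GR-responsive). Treatment lasted 16 h at 37C, 0% CO2.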

Row | Structure (SMILES) | activity change
7 | Nc1nc(N)c2nc(-c3ccccc3)c(N)nc2n1 | 18%
8 | Cc1ccccc1Cl | -0.0268%
9 | Cc1nnc(NS(=O)(=O)c2ccc(N)cc2)s1 | 6.45% and 3.21%
10 | Cc1ccc(C(C)C)cc1 | 1.12%
11 | CCCCC(CC)COC(=O)c1ccc(C(=O)OCC(CC)CCCC)cc1 (stereo not given) | 2.15% and 1.01%
12 | OCC(O)CS (stereo not given) | 0.512%

Tested on: not listed separately
Experiment: qHTS assay to identify small molecule antagonists of the androgen receptor (AR) signaling pathway using the MDA cell line - cell viability counter screen (AID 743041; further: nearly all actives have a fitted effect of over 45% in size; further: potency means the concentration at half of the fitted maximal effect)
Details: MDA-kb2 viability, CellTiter-Fluor, 16 h, cells co-treated with R1881 androgen agonist; series mostly up to 70.3 µM
In short: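 Viability counter screen run alongside the AR antagonist reporter: cells seeded 5 h before compound, R1881 added, 16 h incubation at 37C without CO2, fluorescent CellTiter-Fluor signal quantified.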

Row | Structure (SMILES) | Potency
13 | CC(C)(C)NC[C@H](O)COc1nsnc1N1CCOCC1 | inactive
14 | Cc1ccc([N+](=O)[O-])cc1N | inactive
15 | CC(C)=CCC/C(C)=C/C=O | inactive
16 | O=C(NCC1CCCCN1)c1cc(OCC(F)(F)F)ccc1OCC(F)(F)F (stereo not given) | inactive
17 | CC1(C)[C@@H](O[C@H]2O[C@H](C(=O)O)[C@@H](O)[C@H](O)[C@H]2O[C@@H]2O[C@H](C(=O)O)[C@@H](O)[C@H](O)[C@H]2O)CC[C@]2(C)[C@H]3C(=O)C=C4[C@@H]5C[C@@](C)(C(=O)O)CC[C@]5(C)CC[C@@]4(C)[C@]3(C)CC[C@@H]12 | inactive
18 | C1CCCNCC1 | inactive
19 | COc1c2ccoc2cc2oc(=O)ccc12 | inactive
20 | CC(=O)Nc1ccc(CC(=O)O)cc1 | inactive
21 | CCCCCCC(=O)O | inactive
22 | CC(=O)OC(C)(C)C1CC=C(C)CC1 (stereo not given) | inactive
23 | Cc1ccccc1C=O | inactive
24 | NC(=O)NC(N)=O | inactive
25 | Cc1cc(CC(=O)O)n(C)c1C(=O)c1ccc(Cl)cc1 | inactive
26 | C[Si](C)(C)N[Si](C)(C)C | inactive
27 | COc1ccc2cc3[n+](cc2c1OC)CCc1cc2c(cc1-3)OCO2 | 22.1 µM (active) and 7.75 µM (active)
28 | Nc1nc(N)c2nc(-c3ccccc3)c(N)nc2n1 | inactive
29 | Clc1cccc(Cl)c1NC1=NCCN1 | inactive
30 | O=C(O)C1=NN(c2ccc(S(=O)(=O)O)cc2)C(=O)C1 | inactive
31 | N[C@@H](Cc1cc(I)c(Oc2ccc(O)c(I)c2)c(I)c1)C(=O)O | inactive

Row | Structure (SMILES) | Potency
32 | C=C(CC(=O)O)C(=O)O | inactive
33 | Cc1ccccc1Cl | inactive
34 | CCCCCCCCCCCCCC(=O)O | inactive
35 | O=C1CCCCCCCCCCC1 | inactive
36 | COCN(COC)c1nc(N(COC)COC)nc(N(COC)COC)n1 | inactive
37 | Cc1nnc(NS(=O)(=O)c2ccc(N)cc2)s1 | inactive
38 | C[n+]1ccn(CCO)c1 | inactive
39 | NC(N)=S | inactive
40 | CCCCCCCCC(=O)O | inactive
41 | OC1CCCCC1 | inactive
42 | Cc1ccc(C(C)C)cc1 | inactive
43 | CCn1cc(C(=O)O)c(=O)c2cc3c(cc21)OCO3 | inactive
44 | CC(=O)CC(=O)N(C)C | inactive
45 | CCCCC(CC)COC(=O)c1ccc(C(=O)OCC(CC)CCCC)cc1 (stereo not given) | inactive
46 | Cc1cc(C)c(O)c(C)c1 | inactive
47 | CC(C)c1ccc(C(C)C)cc1 | inactive
48 | Oc1ccc(Cc2ccccc2O)cc1 | inactive
49 | OCC(O)CS (stereo not given) | inactive
50 | Cc1ccncc1 | inactive
